Test results taken from the supplement of paper PMC12532568.
Structures can show the parent of a compound that is named as a salt.

system: Danio rerio larvae Tg(actc1b:ZsGreen-LC3), 3 dpf; assay: LC3 puncta relative area vs vehicle, with NH4Cl (autophagic flux) (log2 fold change); higher = more autophagy; settings: 10 µM; treatment time 16 h; NH4Cl: + 100 mM, 4 h
Procedure: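 Transgenic Tg(actc1b:ZsGreen-map1lc3) zebrafish larvae (2 dpf) were treated for 16 h with Tocris library compounds at 10 µM (n = 12 larvae per compound). Skeletal-muscle LC3 puncta area relative to body area was measured by high-content confocal imaging before and after 4 h of 100 mM NH4Cl (autophagic flux), normalised to vehicle (DMSO), and reported as log2 fold change.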

Structure (SMILES) | LC3 puncta (log2)
CCC(C)N(C)C(=O)c1cc2ccccc2c(-c2ccccc2Cl)n1 (stereo not given) | 0.363
Nc1nc2ccc(OC(F)(F)F)cc2s1 [Riluzole] | 0.631
CC(C)(C)NC[C@H](O)COc1nsnc1N1CCOCC1 [(S)-Timolol maleate] | 0.785
CC(=O)NCC(=O)N[C@H](CCC(=O)O)C(=O)O [N-Acetylglycyl-D-glutamic acid] | 0.237
CC(=O)N[C@@H](Cc1c[nH]c2ccccc12)C(=O)OCc1cc(C(F)(F)F)cc(C(F)(F)F)c1 | 0.108
O=C(O)C1=CCCNC1 [Guvacine hydrochloride] | 0.136
COc1cc2c(CCNC(C)=O)c[nH]c2cc1Cl [6-Chloromelatonin] | 0.198
O=C(/C=C/c1ccc(O)c(O)c1)O[C@H](Cc1ccc(O)c(O)c1)C(=O)O [Rosmarinic acid] | 0.0251
c1ccc(CN2CCC3(CCc4ccccc43)CC2)cc1 [L-693,403 maleate] | 0.655
CCOC(=O)C1=C[C@]2(CC)CCCN3CCc4c(n1c1ccccc41)[C@@H]32 [Vinpocetine] | 1
NS(=O)(=O)c1cccc2c1c([N+](=O)[O-])cc1nc(O)c(O)nc12 | 0.16
Clc1cccc(Nc2nnc(-c3ccccc3)c3ccccc23)c1 | 0.446
O=C(O)c1cc(=O)c2ccccc2[nH]1 [Kynurenic acid] | -0.156
CC(C)NCC(O)COc1cccc2ccccc12 (stereo not given) [Propranolol hydrochloride] | 1.08
CSc1ccc2c(c1)C(N1CCN(C)CC1)Cc1ccccc1S2 (stereo not given) [Methiothepin maleate] | -0.129
CCCCOc1cc(CC2CNC(=O)N2)ccc1OC (stereo not given) | 0.0673
c1ccc(N2CCN(CCCOc3ccc4c(c3)OCO4)CC2)cc1 [BP 554 maleate] | 0.422
CCN(CC)CCOC(=O)C1(c2ccc([N+](=O)[O-])cc2)CCCC1 [Nitrocaramiphen hydrochloride] | 0.825
O=[N+]([O-])c1cc2nc(O)c(O)nc2cc1[N+](=O)[O-] | 0.11
Nc1cc(N2CCCCC2)nc(N)[n+]1[O-] [Minoxidil] | 0.501

Structure (SMILES) | LC3 puncta (log2)
O=C(O)CC/C=C\C[C@H]1CO[C@@H](c2ccccc2Cl)O[C@H]1c1ccccc1O | -0.012
NC(N)=NC(N)=Nc1cccc(Cl)c1 [m-Chlorophenylbiguanide hydrochloride] | 0.782
CC(C)(Oc1ccc(Cl)cc1)C(=O)O [Clofibric acid] | 0.77
N[C@H](C(=O)O)c1ccc(C(=O)O)c(O)c1 [(S)-4-Carboxy-3-hydroxyphenylglycine] | -0.0785
NC(C(=O)O)c1cc(O)cc(O)c1 (racemic) | 0.022
NC(=O)Nc1sc(-c2ccc(F)cc2)cc1C(N)=O | 0.588
CC(=O)N[C@@H](CC(=O)N[C@@H](CCC(=O)O)C(=O)O)C(=O)O [Spaglumic acid] | 0.103
COc1ccc(CCN(C)CCc2ccc(OC)c(OC)c2)cc1OC [YS-035 hydrochloride] | 0.374
c1ccc2sc(N3CCN(Cc4ccc5c(c4)OCO5)CC3)nc2c1 [2-[1-(4-Piperonyl)piperazinyl]benzothiazole] | 0.593
c1ccc(CN(CC2=NCCN2)c2ccccc2)cc1 [Antazoline hydrochloride] | 0.684
CCc1nc(N)nc(N)c1-c1ccc(Cl)cc1 [Pyrimethamine] | 0.578
N[C@H](C(=O)O)c1cc(O)cc(O)c1 | 0.736
Brc1c(NC2=NCCN2)ccc2nccnc12 | 0.713
CN1CCC(=C2c3ccccc3CC(=O)c3sccc32)CC1 [Ketotifen fumarate] | 0.874
C1COC(NC(C2CC2)C2CC2)=N1 [Rilmenidine hemifumarate] | 0.305
O=C1c2ccccc2CCC1CNCCc1ccc(O)cc1 (stereo not given) [HEAT hydrochloride] | 0.616
O=C(OCCN1CCOCC1)C1(c2ccccc2)CCCCC1 [PRE-084 hydrochloride] | 0.339
O=S(=O)(c1cccc2cnccc12)N1CCCNCC1 [Fasudil hydrochloride] | 0.726
c1ccc2oc(C3=NCCN3)cc2c1 [2-BFI hydrochloride] | -0.32
COc1cc(N)c(Cl)cc1C(=O)OCCCN1CCCCC1 | 0.449
